# Sampled rows, rich in hits. Any-hit rate of the full collection: about 2%.
# Rin1-Abl PPI inh: inhibitors of Rin1-Abl protein binding, primary screen, biochemical, TR-FRET | Tyrosine-protein kinase ABL1 (Homo sapiens) + Ras and Rab interactor 1 (Homo sapiens), … | inhibition, % at 7.35 µM | 360,000 compounds, 0.4% hits | AID 588664, 2011; in the data active means inhibition above about 5%, passing the limit was not always enough
# MBD2 inh: inhibitors of MBD2 binding to methylated DNA, primary screen, biochemical, TR-FRET, DNA-binding domain, human; 370,000 compounds, 0.31% hits; Methyl-CpG-binding domain protein 2 (Homo sapiens), Q9UBB5; inhibition, % at 4.4 µM; MBD2 binding to methylated oligonucleotide; in the data active means inhibition above about 13%
# LEDGF integ inh: blockers of LEDGF/p75-dependent integrase strand transfer – biochemical, TR-FRET, high throughput, primary screen. HIV-1 integrase (with human LEDGF/p75). TR-FRET IN-LEDGF/p75 DNA integration, Eu/Cy5. inhibition, % at 3.7 µM. 370,000 compounds, 0.64% hits. AID 743269, 2014;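 active means inhibition above the screen-wide mean plus 3 SD, cut at about 13% in these data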;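 further: signal is the Cy5 over europium emission ratio at 671 and 618 nm; 0% = plate median of compound wells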
# UHRF1 MBD2 ctr: UHRF1 methylated DNA binding inhibitors, primary screen, counter-screen for MBD2 inhibitor project, biochemical, TR-FRET, human UHRF1, single concentration; inhibition, % at 4.4 µM; UHRF1 binding to methylated oligo; 370,000 compounds, 0.75% hits; AID 687016, 2013; E3 ubiquitin-protein ligase UHRF1 (Homo sapiens), Q96T88; in the data active means inhibition above about 21%;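 further: UHRF1 SRA domain binding a hemimethylated CpG hairpin DNA probe; 0% = median of test compound wells and 100% = reference inhibitor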
# Target sequence (Q96T88 whole entry, looked up, the tested form may be a part): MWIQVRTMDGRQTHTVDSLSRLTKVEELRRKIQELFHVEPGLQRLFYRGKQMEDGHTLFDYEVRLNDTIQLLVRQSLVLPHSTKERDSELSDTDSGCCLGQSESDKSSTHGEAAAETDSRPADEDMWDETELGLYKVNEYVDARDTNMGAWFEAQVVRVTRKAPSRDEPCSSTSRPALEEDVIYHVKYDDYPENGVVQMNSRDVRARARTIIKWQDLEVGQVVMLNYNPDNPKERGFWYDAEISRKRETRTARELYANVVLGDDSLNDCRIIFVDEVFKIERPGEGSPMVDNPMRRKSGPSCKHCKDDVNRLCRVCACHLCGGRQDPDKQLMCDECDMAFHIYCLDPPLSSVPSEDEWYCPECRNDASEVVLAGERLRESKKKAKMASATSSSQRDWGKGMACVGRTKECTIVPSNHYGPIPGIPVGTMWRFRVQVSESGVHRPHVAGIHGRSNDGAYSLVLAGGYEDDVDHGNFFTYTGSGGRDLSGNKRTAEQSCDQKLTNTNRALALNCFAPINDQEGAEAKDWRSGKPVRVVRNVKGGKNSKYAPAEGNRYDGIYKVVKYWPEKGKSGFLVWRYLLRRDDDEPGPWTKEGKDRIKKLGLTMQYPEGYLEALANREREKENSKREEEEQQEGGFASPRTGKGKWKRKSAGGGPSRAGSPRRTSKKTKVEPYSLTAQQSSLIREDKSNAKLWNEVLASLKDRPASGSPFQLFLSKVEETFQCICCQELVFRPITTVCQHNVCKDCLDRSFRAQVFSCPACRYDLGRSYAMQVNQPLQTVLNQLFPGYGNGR
# TCR-CD3 inh: inhibitors of human TCR-CD3 interaction, primary screen, biochemical, fluorescence, TAMRA-labeled TCR probe | inhibition, % at 9.4 µM | 360,000 compounds, 0.37% hits | T-cell receptor (TCR); in the data active means inhibition above about 19%;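 further: recombinant mutant TCR 2C K166C tagged with TAMRA read by polarization; 0% = receptor in buffer alone and 100% = receptor with positive control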
# Active calls of the source: *; . = no result given.
SMILES,Rin1-Abl PPI inh,MBD2 inh,LEDGF integ inh,UHRF1 MBD2 ctr,TCR-CD3 inh
COc1ccc(NC(=O)c2cccnc2SC)cc1OC,-1,2,5,1,1
O=C(NCc1cccc(C(F)(F)F)c1)c1ccc2nc([C@@H]3O[C@H](CO)[C@@H](O)[C@H]3O)[nH]c2c1,0,3,1,-3,4
CCn1cc(C(=O)N[C@H](C(=O)NCCCO)C(C)C)c(=O)c2cc3c(cc21)OCO3,0,-1,3,0,-2
C[C@@H]1ON(C)[C@H]2C[C@H]3c4[nH]c5cccc(-c6ccccc6F)c5c4CCN3C(=O)[C@@H]12,.,3,-1,1,3
COc1ccc(OCc2cn(CC(=O)c3ccc(O)cc3)nn2)cc1,-1,12,6,22*,11
CCN(CC)S(=O)(=O)c1ccc(C)c(NC(=O)/C=C/c2cccs2)c1,1,10,7,22*,6
Cc1ccc(C(=O)N/C(=C/c2ccc(F)cc2)C(=O)NCc2ccncc2)cc1,-1,3,2,23*,1
Cc1ccc(CN2CCN(C3CCOCC3)CC2CCO)cc1 (stereo not drawn),2,1,-1,0,6
CN(CCNC(=O)CCCOc1cc(=O)n(C)c2ccccc12)Cc1ccccc1,2,6,1,21*,-2
O=C(O)C1=C(C(=O)Nc2cc(C(F)(F)F)ccc2Cl)CCCC1,1,-1,-3,29*,1
N#Cc1ccsc1NC(=O)COC(=O)CCCSc1nc2ccccc2s1,1,8,1,75*,-6
CSc1ccccc1NC(=O)CSc1n[nH]c(C)c1[N+](=O)[O-],-1,1,-4,-3,7
COc1ccc(C(=O)NCc2ccc3c(c2)cc(C)n3C)cc1,-10,-9,-3,-3,16
CCCSc1nc2cc(C)c(C)cc2n1CC(C)O (stereo not drawn),3,6,1,22*,7
COc1ccc2oc(C(=O)OC(C)C(=O)N3C(C)CCCC3C)c(C)c2c1 (stereo not drawn),3,5,1,3,1
CCCc1nc2ccc(Br)cn2c1Cc1cccc(Cl)c1,1,8,-2,21*,-1
CCOC(=O)N(C)C[C@H]1OCc2cnnn2CCCC(=O)N([C@H](C)CO)C[C@@H]1C,.,-2,-2,2,-10
CS/C(=N\S(=O)(=O)c1ccc(N)cc1)NS(=O)(=O)c1cccs1,-1,.,.,.,.
CC(=O)N1CC2(CC(c3ccccc3F)=NO2)CN1c1ccc(Cl)cc1 (stereo not drawn),-2,8,0,22*,4
COc1ccc(N2CCN(c3ccc4nnc(CCC(=O)Nc5ccc(C)cc5)n4n3)CC2)cc1,-2,4,0,21*,9
Cc1ccc(O)c(NC(=O)CSc2n[nH]c(C)c2[N+](=O)[O-])c1,0,2,0,33*,1
CCCCNc1ccc(C(F)(F)F)cc1S(=O)(=O)NCCc1ccc(F)cc1,-2,12,6,23*,10
CCOC(=O)c1nc(Nc2ccc(N3CCC(C)CC3)cc2)c2ccccc2n1,1,4,-2,0,6
O=C(NC1=N[C@@]2(C=C3CCCCC3n3c(=O)n(-c4ccccc4)c(=O)n32)[C@H](Cc2ccccc2)N1Cc1ccccc1)c1ccccc1 (stereo partly drawn),.,-6,2,1,.
CC1CCCC(NC(=O)COC(=O)c2cccs2)C1C (stereo not drawn),0,2,2,0,-5
C=CCN1C(=O)[C@@H](CC(=O)NCc2ccc(C)o2)[C@]2(C(=O)OCC)CCCCC/C=C/12,.,-5,-4,14,.
CCCc1cc(=O)[nH]c(SCC(=O)NC2(C#N)CCCCC2)n1,0,11,1,27*,-12
CCCc1nc2c3ccccc3ccn2c1Cc1cccc(F)c1,2,4,4,21*,-7
CC1(C)CC(=O)C=C(C#CC2CC2)C1,.,6,-1,23*,3

# Screening data (PubChem)
